Test results as given in PubChem BioAssay AID493169 (National Center for Advancing Translational Sciences (NCATS), 2011).
Records with an inconclusive call do not appear. Entries that show only a call come without a potency. Active and inactive are the calls of the source. Calls come from the whole dose curve; as a rule, active = well fitted inhibition curve with a large enough effect; inconclusive = small, poorly fitted or top-dose-only effect; inactive = flat fitted curve, though single readings scatter.
Potency is the fitted concentration of half-maximal effect.

Test: CHOP2 Reporter Counterscreen Assay for Inhibitors of Ubiquitin-specific Protease USP2a;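 note: activated enterokinase alone at 50 pM in a cell-free format rather than USP2a or CHOP2; nearly all actives have a fitted effect of over 55% in size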
Settings: purified enterokinase, fluorogenic substrate, 485/531 nm; series mostly up to 38.3 µM
Outline: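 Cell-free counterscreen with pre-activated enterokinase alone (50 pM final) in 20mM Tris-HCl pH 8.0, 2mM CaCl2, 2mM beta-mercaptoethanol, 0.05% CHAPS; compound preincubation 30 min RT, reporter substrate 25nM final, fluorescence read after 10 min (Ex 485/Em 531).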
With `O=C(Nc1ccc2c(c1)OCO2)NC1(C(F)(F)F)Oc2ccccc2O1` the Potency was “inactive”. With `O=C(Nc1cccc(C(F)(F)F)c1)/C(=C\c1ccco1)NC(=O)c1cccs1` the Potency was “inactive”. With `CN1CCN(S(=O)(=O)c2ccc(N3CCN(S(=O)(=O)/C=C/c4ccccc4)CC3)nc2)CC1` the Potency was “inactive”. In the case of `Cc1noc(/C=C/c2ccco2)c1S(=O)(=O)N1CCC(C(=O)N2CCc3ccccc3C2)CC1`, the Potency is reported as “inactive”. For `Cc1ccc2nc(NCCCNC(=O)c3cnccn3)c(C#N)cc2c1`, the Potency was “inactive”. For `O=C(Nc1ccc(Nc2ccncc2)cc1)c1ccc(Nc2ccnc3ccc([N+](=O)[O-])cc23)cc1`, the Potency was 3.55 µM (active). With `O=C(CSc1nnc(SCc2ccccc2)s1)N/N=C/C=C/c1ccco1` the Potency was 2.51 µM (active). In the case of `C#CCOCCOCCOCCNc1nc(N2CCN(C(=O)CCCCCCCCCCNC(=O)Cn3cc(C[C@@H](C)O)nn3)CC2)nc(N2CCN(C(=O)CCCCCCCCCCNC(=O)[C@@H]([C@H](C)CC)n3cc(CCCCCN)nn3)CC2)n1`, the Potency is reported as 5.62 µM (active). With `COc1ccc(CCN2C(=O)/C(=C\c3ccco3)SC2=S)cc1OC` the Potency was “inactive”. With `Cc1ccc(C(=O)NCCNS(=O)(=O)c2ccccc2)cc1` the Potency was “inactive”. For `Cc1c(NC(=O)C2CCCN2S(=O)(=O)c2ccc(Cl)cc2)c(=O)n(-c2ccccc2)n1C` (stereo not given), the Potency was “inactive”. With `Cn1nnnc1Sc1ncnc2scc(-c3ccc4c(c3)OCO4)c12` the Potency was “inactive”. With `Cc1ccc(Cn2nnc3c(=O)[nH]c(C4CCN(S(=O)(=O)Cc5ccccc5)CC4)nc32)cc1` the Potency was “inactive”. With `O=C(CCCN1C(=O)c2ccccc2C1=O)NC1=NCCS1` the Potency was “inactive”. For `Cc1ccc(Nc2cc(C)nc(NCc3ccccc3)n2)cc1`, the Potency was “inactive”. In the case of `CCNc1sc(C(=O)c2cccs2)c(N)c1-c1nc2ccccc2s1`, the Potency is reported as “inactive”. With `Cc1cc(-c2csc(NC(=O)c3ccc(=O)[nH]c3)n2)c(C)n1Cc1ccccc1` the Potency was “inactive”. In the case of `O=S(=O)(c1cc(Cl)ccc1Cl)N1CCNCC1`, the Potency is reported as “inactive”. For `CC(=O)OCC(=O)Nc1ccc(Cl)cc1Cl`, the Potency was “inactive”. For `c1coc(CNC2CCCCCCC2)c1`, the Potency was “inactive”. In the case of `COC(=O)CSc1nnc(NC(=O)C2CC(=O)N(c3ccc(F)cc3)C2)s1` (stereo not given), the Potency is reported as 10 µM (active). For `COc1ccc2[nH]c(=O)c(CN(C)C(=O)C3CCCCC3)cc2c1`, the Potency was “inactive”. In the case of `CCCOC(=O)CCCCC1SCC(NC(=O)OC)C1NC(=O)OC` (stereo not given), the Potency is reported as “inactive”. For `O=C(Nc1ccc(N2CCCC2)cc1)c1ccc(Br)cc1`, the Potency was 5.01 µM (active). With `Cc1ccc(C)c(S(=O)(=O)N2CCN(C(=O)/C=C/c3ccco3)CC2)c1` the Potency was 11.2 µM (active). With `COc1ccccc1-c1nnc(SCC(=O)Nc2nc(-c3ccccc3)cs2)n1C` the Potency was “inactive”. In the case of `Nc1c(C(=O)Nc2ccc(Cl)cc2)oc2ccccc12`, the Potency is reported as “inactive”. With `O=C(c1ccccc1)N1CCN(C2C3CC4CC(C3)CC2C4)CC1` (stereo not given) the Potency was “inactive”. In the case of `CCn1c2ccccc2c2nc3ccccc3nc21`, the Potency is reported as “inactive”. In the case of `CC(C)N(C(=O)c1sc2cc([N+](=O)[O-])ccc2c1Cl)C(C)C`, the Potency is reported as “inactive”. For `COc1ccc(S(=O)(=O)N(C)CC(=O)Nc2cccc(C(C)=O)c2)cc1Cl`, the Potency was “inactive”. With `O=C(OCC1OC(n2ncc(=O)[nH]c2=O)C(OC(=O)c2ccccc2)C1OC(=O)c1ccccc1)c1ccccc1` (stereo not given) the Potency was 7.94 µM (active). With `CSc1ncccc1C(=O)OCC(=O)N1CCOCC1` the Potency was “inactive”. With `CCN1C(=O)C(NC(C)=O)c2cc(OC)ccc21` (stereo not given) the Potency was “inactive”. In the case of `COC(=O)c1[nH]c2ccc(C)cc2c1NC(=O)CN1CCCc2ccccc21`, the Potency is reported as 10 µM (active). With `O=C(CN1C(=O)/C(=C2\SC(=S)N(CCS(=O)(=O)O)C2=O)c2ccccc21)Nc1cccc(Br)c1` the Potency was 12.6 µM (active). With `Cc1ccc(O)c(CC(C)C)n1` the Potency was “inactive”. For `O=C(Nc1cccc(S(=O)(=O)NC2=NCCC2)c1)c1cc(-c2ccco2)nc2ccccc12`, the Potency was 1.78 µM (active). With `O=C(C[n+]1cccc(C(=O)N/N=C/c2ccc(Br)cc2)c1)c1ccccc1` the Potency was “inactive”. For `N#Cc1cccc(C(=O)N(CCc2ccccc2)Cc2cccs2)c1`, the Potency was “inactive”.
